From PubChem BioAssay (NCATS)

Test: qHTS profiling of the MIPE4 collection as inhibitors of Plasmodium falciparum (HB3) proliferation (AID 743347);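 further: plate controls were DMSO vehicle wells for no effect and artemisinin wells for full effect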
Details: P. falciparum HB3 in erythrocytes, SYBR Green DNA, 72 h; at 28.5 µM (top of the series)
Method in brief: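 Erythrocytes infected with P. falciparum (0.3% parasitemia, 2.5% hematocrit) incubated with compounds 72 h at 37 C, 5% CO2. Lysis with saponin/Triton buffer containing SYBR Green I, overnight at room temperature in the dark; DNA fluorescence (485/535 nm) normalised to 0.29 uM artemisinin and DMSO.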

Structure (SMILES) | growth, % of control [%]
O=C(N[C@@H](COc1ccc2[nH]c(=O)[nH]c2c1)c1ccccc1)c1cccn(Cc2ccc(F)c(F)c2)c1=O | 63.1
C[C@]12CCC(=O)C(O)=C1CC[C@@H]1[C@H]3CCC(=O)[C@@]3(C)CC[C@@H]12 | 54.8
O=S(=O)(F)Cc1ccccc1 | 94
CC(C)(C)c1cc(C=C(C#N)C#N)cc(Br)c1O | 34.7
C[C@@H]1CC[C@@]2(OC1)O[C@H]1C[C@H]3[C@@H]4CC=C5C[C@@H](O[C@@H]6O[C@H](CO)[C@@H](O[C@@H]7O[C@@H](C)[C@H](O)[C@@H](O)[C@@H]7O)[C@H](O)[C@@H]6O[C@@H]6O[C@@H](C)[C@H](O)[C@@H](O)[C@@H]6O)CC[C@]5(C)[C@@H]4CC[C@]3(C)[C@@H]1[C@H]2C | 28.8
O=C(NCC1CCOCC1)c1cnc(Nc2ccc(Cl)cc2Cl)nc1C(F)(F)F | 49.9
CC(=O)OCC1=C(C(=O)O)N2C(=O)[C@@H](N)[C@@H]2SC1 | 97.3
O=C1C=CC[C@@H]2[C@H]3CCCN4CCC[C@@H](CN12)[C@@H]34 | 97.5
CC1=C(O)C(=O)C=C2C1=CC=C1[C@@]2(C)CC[C@@]2(C)[C@@H]3C[C@](C)(C(=O)O)CC[C@]3(C)CC[C@]12C | 8.31
C[C@@H]1CC[C@H]2[C@@H](C)C(=O)O[C@@H]3O[C@@]4(C)CC[C@H]1[C@]32OO4 | 7.52
CC(=O)N(C)c1cccc(-c2ccnc3c(C(=O)c4cccs4)cnn23)c1 | 50.4
COc1cc2cc(c1Cl)N(C)C(=O)C[C@H](OC(=O)C(C)C)[C@]1(C)O[C@H]1[C@H](C)[C@@H]1C[C@@](O)(NC(=O)O1)[C@H](OC)C=CC=C(C)C2 | 9.61
O=c1cccc2n1CC1CNC[C@H]2C1 | 52.1
COc1cccc2c1[C@]13CCN(CC4CC4)[C@H](C2)[C@]1(OC)CCC(=O)C3 | 69.1
O=C(Nc1ccncc1)C(=O)c1cn(Cc2ccc(Cl)cc2)c2ccccc12 | 78.4
CCNC(=O)CC1N=C(c2ccc(Cl)cc2)c2cc(OC)ccc2-n2c(C)nnc21 (centres undefined) | 42.1
CCN1CCN(C(=O)Cc2ccc(Nc3ncc(F)c(Nc4ccc(C(=O)Nc5ccccc5Cl)cc4)n3)cc2)CC1 | 7.73
C[C@]12CC[C@H](O)CC1=CC[C@H]1[C@H]3CCC(=O)[C@@]3(C)CC[C@@H]12 | 98.3
CC(=CCCC1=CCC(C2=CC(=O)OC2O)OC1O)CCC1=C(C)CCCC1(C)C (centres undefined) | 36
C[C@]12CC[C@@H]3[C@@H](CCC4=CC(=O)CC[C@@H]43)[C@@H]1CC[C@@H]2OC(=O)CCc1ccccc1 | 90.8

Structure (SMILES) | growth, % of control [%]
CSCC[C@@H](NC(=O)[C@@H](Cc1ccccc1)NC(=O)CNC(=O)CNC(=O)[C@@H](N)Cc1ccc(O)cc1)C(=O)O | 99.5
C#CC1(O)CCC2C3CCC4=CC(=O)CCC4(C)C3CCC21C (centres undefined) | 89
CCC(=O)OC1CCC2C3CCC4=CC(=O)CC[C@@]4(C)C3CC[C@]12C (some centres undefined) | 94.7
O=C1CCC[C@@H]2[C@H]3CCCN4CCC[C@@H](CN12)[C@@H]34 | 96.2
COc1ccc(N(C(=O)Oc2c(C)cccc2C)c2ccnc(Nc3ccc(N4CCN(C)CC4)cc3)n2)c(OC)c1 | 9.74
COC1=C[C@@H]2[C@@H]3Cc4ccc(OC)c(O)c4[C@]2(CCN3C)CC1=O | 106
CC=C(C)C(=O)O[C@H]1C(C)=C2[C@@H]3OC(=O)[C@@](C)(O)[C@@]3(O)[C@@H](OC(=O)CCC)C[C@](C)(OC(C)=O)[C@@H]2[C@@H]1OC(=O)CCCCCCC | 8.71
C=C[C@@H]1CN2CCC1C[C@@H]2[C@@H](O)c1ccnc2ccccc12 (some centres undefined) | 17.3
C=C[C@@H]1CN2CCC1C[C@H]2[C@H](O)c1ccnc2ccccc12 (some centres undefined) | 21.5
C[C@@]12OC(=O)[C@]1([C@@H](O)[C@@H]1C=CCCC1)NC(=O)[C@H]2CCCl | 5.21
COC[C@H]1OC(=O)c2coc3c2[C@@]1(C)C1=C(C3=O)[C@@H]2CC[C@H](O)[C@@]2(C)C[C@@H]1OC(C)=O | 48.8
CC=C(C)C(=O)N[C@@H](c1ccccc1)[C@@H](O)C(=O)O[C@H]1C[C@@]2(O)[C@@H](OC(=O)c3ccccc3)[C@@H]3[C@]4(OC(C)=O)CO[C@@H]4C[C@H](O)[C@@]3(C)C(=O)[C@H](OC(C)=O)C(=C1C)C2(C)C | 6.33
CCNC(=O)C[C@@H]1N=C(c2ccc(Cl)cc2)c2cc(OC)ccc2-n2c(C)nnc21 | 94.6
CCOP(=O)(OCC)C(C)NC(=O)N(CCCl)N=O (centres undefined) | 116
COc1ccc2c(c1)CN(C)CC2c1ccc(Cl)c(Cl)c1 (centres undefined) | 9.4
C[C@@H]1O[C@@H](O[C@@H]2C=C3CC[C@@H]4[C@@H](CC[C@]5(C)[C@H](c6ccc(=O)oc6)CC[C@@]45O)[C@@]3(C)CC2)[C@H](O)[C@H](O)[C@H]1O | 94.5
Cc1[nH]nc2ccc(-c3cncc(OC[C@@H](N)Cc4c[nH]c5ccccc45)c3)cc12 | 8.77
CO[C@H]1CCC(O[C@H]2C[C@H]([C@]3(C)CC[C@]4(C[C@H](O)[C@@H](C)[C@@H]([C@@H](C)C=C(C)C(=O)[C@H](C)C[C@H](C)C(=O)O)O4)O3)O[C@]3(O[C@@H]([C@H]4O[C@@](O)(CO)[C@H](C)C[C@H]4C)C[C@H]3C)[C@H]2C)O[C@H]1C (some centres undefined) | 8.74
CC(=Cc1csc(C)n1)[C@@H]1C[C@H]2O[C@]2(C)CCC[C@H](C)[C@@H](O)[C@@H](C)C(=O)C(C)(C)[C@@H](O)CC(=O)O1 | 16.9
